Assay outcomes (PubChem BioAssay)
A selection: hits, their analogues and other compounds. The true share with any hit is near 9.9%.
KB-V1 MDR tox = qHTS assay for MDR1-selective chemotherapeutics: Primary screen using the drug-selected MDR subline cells KB-V1 | KB-V1 MDR cells viability, CellTiter-Glo, 72 h | Potency, µM (highest dose often 46.1 µM), usual class: cytotoxic | actives 3.4% (n = 400,000) | AID 1347076, 2019; further: potency means the concentration at half of the fitted maximal effect; on the % scale 0 is the no-effect control and ±100 the full control effect; nearly all actives have a fitted effect of over 60% in size
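KB-V1, DMEM (no phenol red) + 10% FBS; cpd pin-transferred, titration series; 72 h, 37 degrees C; CellTiter-Glo, luminescence. Data normalized, curve-fit.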
SW480 rereplic = A quantitative high throughput screen for small molecules that induce DNA re-replication in SW480 colon adenocarcinoma cells; SW480 DNA re-replication, Hoechst DNA content imaging, 48 h; Potency, µM (doses to about 46.1 µM), without a hit: at the top dose re-replication activation, actives largely listed as activators; actives 1.8% (n = 340,000); AID 624297, 2012; further: potency means the concentration at half of the fitted maximal effect; % of control where 0% means no effect; nearly all actives have a fitted effect of over 55% in size
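Readout is total intensity of Hoechst-stained nuclei, excited at 405 nm and collected at 500-530 nm. Compound treatment lasted 48 hr at 37 C in 5% CO2 before staining.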
IL-1B inflam inh = qHTS for Inhibitors of Inflammasome Signaling: IL-1-beta AlphaLISA Primary Screen; THP-1 LPS/ATP IL-1B secretion, AlphaLISA, 16 h; stronger effect = lower value; activity change, % at 57.5 µM; actives 4.7% (n = 360,000); in the data active means activity change below about -50%; inconclusive means mostly about -30% to -49%; further: on the % scale 0 is the no-effect control and ±100 the full control effect
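Secreted IL-1B measured by AlphaLISA bead assay after 16 h compound exposure of THP-1 cells; compounds (final up to 57.5 uM) added 1 h before LPS (250 ng/mL) and ATP (1.25 mM) stimulation; lower signal means less secretion.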
KB-3-1 cytotox = qHTS assay for MDR1-selective chemotherapeutics: Primary screen using the parental adenocarcinoma cell KB-3-1; KB-3-1 viability, CellTiter-Glo ATP luminescence, 72 h; Potency, µM (doses to about 46.1 µM), hits mostly cytotoxic; actives 1.4% (n = 400,000); AID 1347075, 2019; further: potency means the concentration at half of the fitted maximal effect; on the % scale 0 is the no-effect control and ±100 the full control effect; nearly all actives have a fitted effect of over 60% in size
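Screening of KB-3-1 cells (DMEM, 10% FBS, phenol-red free) ran from lowest to highest compound concentration; after 72 h at 37 °C viability was read luminescently and curves fitted.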
MCF10A rereplic = A quantitative high throughput screen for small molecules that induce DNA re-replication in MCF 10a normal breast cells; actives 2.9% (n = 350,000); Potency, µM (top dose mostly 46.1 µM), without a hit: top-dose activity, positive = re-replication, usual class: activators; MCF 10A DNA re-replication, Hoechst nuclear intensity, 48 h; further: potency means the concentration at half of the fitted maximal effect; % of control where 0% means no effect; nearly all actives have a fitted effect of over 50% in size
Numbers without * were called inactive; i = inactive; ? = inconclusive; . = no result shown; ! = repeats disagree; [ ] = dose if it differs, or a comment. Unless noted, the call rests on the fitted dose curve; in most records, active means well fitted curve in the direction sought with a large enough effect; inconclusive means small, poorly fitted or top-dose-only effect, or another doubt; inactive means no such curve, though single readings can be large; an effect the other way counts as inactive or inconclusive.

SMILES	KB-V1 MDR tox	SW480 rereplic	IL-1B inflam inh	KB-3-1 cytotox	MCF10A rereplic
COC(=O)c1c(N)n(Cc2ccc(OC)cc2)c2nc3ccccc3nc12	i	?	-12.8	i	2.3%
COc1ccc(CCNC(=O)N2c3ccccc3Sc3ccccc32)cc1	?	24.3%	?	?	16.4µM*
Fc1ccc(C2=CCN(C(c3cccs3)c3nnnn3CCc3ccccc3)CC2)cc1 (stereo not given)	i	1.6%	-60.6*	i	4.6%
O=C1NCN(c2ccccc2)C12CCN(C(c1cc3ccccc3o1)c1nnnn1C1CCCC1)CC2 (stereo not given)	?	.	-65.2*	?	.
O=C1NCN(c2ccccc2)C12CCN(C(c1cc3ccccc3o1)c1nnnn1Cc1ccccc1)CC2 (stereo not given)	i	.	?	?	.
Cc1c(Cl)cccc1NC(=O)CN1C(=O)C(C)N=C(c2ccccc2)c2ccccc21 (stereo not given)	i	.	.	i	.
c1ccc(Cn2ccnc2)cc1	i	-7.7%	37.2	i	3.9%
CCC(=NCc1ccc(F)cc1)c1c(O)n(C)c(=O)n(C)c1=O	14.6µM*	-20.3%	-13.7	?	-2.3%
COc1ccc(CC(=O)Nc2ccc3c(C(F)(F)F)cc(=O)oc3c2)cc1OC	i	0.5%	10.3	i	-1.3%
Cc1ccc(N2C(=O)NC(=O)C(CCc3ccccn3)(Cc3ccc(F)cc3)C2=O)cc1 (stereo not given)	?	-0.7%	17.7	i	?
C[C@H]1COC2=C1C(=O)C(=O)c1c2ccc2c1CCCC2(C)C	i	?	-20.7	?	18.4µM*
CCOC(=O)c1ccc(NC(=O)c2cccn(Cc3ccccc3F)c2=O)cc1	5.8µM*	.	.	i	.
COC(=O)c1ccc(NC(=O)CSc2nc3ccc(N4C(=O)C5C6C=CC(C6)C5C4=O)cc3s2)cc1 (stereo not given)	20.6µM*	0.4%	?	20.6µM*	?
CCCCCSc1cc(OC)c(CCN)cc1OC	?	16.4µM*	-27.5	20.6µM*	?
O=C1NCN(c2ccccc2)C12CCN(C(c1cccc3ccccc13)c1nnnn1C1CCCCC1)CC2 (stereo not given)	i	.	41.7	i	.
CCCCCn1c(=O)c(C(=O)Nc2nc(CC(=O)OCC)cs2)c(O)c2ccccc21	6.51µM*	-3.4%	-3.2	i	-2.7%
COc1ccccc1CC(=O)Nc1ccc2c(c1)OC1(CCCC1)O2	i	?	-73.6*	i	0.3%
Cc1ccc(OCC(=O)N2CCN(CCc3ccncc3)CC2)cc1C	i	.	.	i	.
CC1CCN(CCc2nc3ccccc3[nH]2)CC1	i	0.3%	-9.9	i	0.7%
O=C(CN1CCN(C(=O)COc2cccc(F)c2)CC1)Nc1ccc(Cl)c(C(F)(F)F)c1	i	-14.5%	?	i	-3.1%
Cc1nnc(NC(=O)c2cccn(Cc3ccccc3F)c2=O)s1	i	.	.	i	.
Cc1ccc(C[n+]2c(-c3ccc(C)cc3)cc(-c3ccc(C)cc3)cc2-c2ccc(C)cc2)cc1	?	?	-110.9*	5.8µM*	23.1µM*
COc1ccc2[nH]c3c(c2c1)CCN1C(=O)C(CC(=O)NCc2cccc(C(F)(F)F)c2)C[C@H](C(=O)N2CCCCC2)[C@@]31C (stereo not given in full)	i	?	-53.1*	i	?
CCC1(C)CC(=O)NC(=O)C1	.	-5.2%[20.6 µM]	.	.	2.0%[20.6 µM]
Oc1ccc2c3c1O[C@H]1[C@@H](O)CC[C@@]4(O)C(C2)N(CC2CCC2)CCC314 (stereo not given in full)	.	0.4%	.	.	1.4%
SMILES	KB-V1 MDR tox	SW480 rereplic	IL-1B inflam inh	KB-3-1 cytotox	MCF10A rereplic
O=c1c2ccccc2[se]n1-c1ccccc1	?	18.4µM*	-114.3*	?	?
CC(=NCc1cccnc1)c1c(O)n(C2CCCCC2)c(=O)[nH]c1=O	18.4µM*	0.8%	-0.1	i	12.5%
O=C1NC(=O)C(CCc2ccncc2)(Cc2cccc(Cl)c2Cl)C(=O)N1c1ccc(Br)cc1 (stereo not given)	8.2µM*	11.6µM*	25.9	5.17µM*	4.61µM*
CC(C)c1oc(=O)cc2c1[C@@H](O)[C@H]1OC(=O)[C@@]3(C)CC[C@@H](O)[C@@]2(C)C13 (stereo not given in full)	i	?	62.2	7.31µM*	11.9%
CCCCCn1c(=O)c(C(=O)Nc2ccccc2C)c(O)c2ccccc21	i	-7.5%	19.6	i	-1.7%
O=C1CC[C@@]2(O)[C@H]3Cc4ccc(O)c5c4[C@@]2(CCN3CC2CC2)[C@H]1O5	i	-1.5%	7.5	i	8.8%
CCCCn1c(=O)c(C(=O)NCc2ccccc2)c(O)c2ccccc21	i	0.7%	25.8	i	-3.5%
CN(C)C(=O)Oc1ccc(Br)cc1C(=O)Nc1ccc(F)c(Cl)c1	i	29.6%	-59.2*	?	?
CN1CCC2(CC1)c1ccccc1-c1ccccc12	i	-1.7%	-67.1*	i	12.7%
Cc1cc(N(CCCl)CCCl)ccc1C=NNC(=O)Cc1cc(=O)oc2cc(O)ccc12	i	?	-59.3*	i	7.8%
CN(Cc1cccc(-c2ccncc2)c1)C(=O)Oc1ccccc1Cc1ccccc1	?	.	0.0	14.6µM*	.
O=C(Nc1ccc2c(c1)OCO2)c1cccn(Cc2ccccc2)c1=O	i	.	.	i	.
COc1cc([C@@H]2c3cc4c(cc3[C@H](OC(C)=O)[C@H]3COC(=O)[C@@H]23)OCO4)cc(OC)c1OC	?	.	.	0.651µM*	.
CCC(C)(C)n1nnnc1C(c1cccs1)N1CC=C(c2ccc(F)cc2)CC1 (stereo not given)	i	10.6%	-66.8*	i	?
CCCCCn1c(=O)c(C(=O)Nc2ccccc2S(N)(=O)=O)c(O)c2ccccc21	?	3.66µM*	?	10.3µM*	4.11µM*
COc1ccc(/C=C2\SC(=O)N(CCn3cnnn3)C2=O)cc1	i	?	-12.4	i	-14.3%
CC1Oc2cc3c(-c4c(O)cc(O)c5c(O)c6c(cc45)OC(C)C(C)C6=O)c(O)cc(O)c3c(O)c2C(=O)C1C (stereo not given)	?	13µM*	?	?	-1.2%
